Consider 56 compounds from PubChem BioAssay AID1259417 (TB Discovery Research, Infectious Disease Research Institute, 2018).

The campaign covered roughly 1,100 compounds. About 760 (69%) were called active. No rule for the calls is given here. The set was probably picked from earlier hits. The list shows a part of the results.

The nature of this test: M. tuberculosis growth inhibition, HTS (AID 1259417).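 Also: bacteria grown with compound for 5 days at 37 °C.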 As to conditions: stronger effect = higher value, concentration not given here.
Setting [1] is: M. tuberculosis DsRed fluorescence growth inhibition.
Where [2] appears, read: M. tuberculosis growth inhibition.

With `CCC(OC(C)=O)c1ccc(OC(C)=O)c(OC)c1` (configuration not stated), the inhibition is, setting by setting: under setting [1], 99.1% (active); under setting [2], 90.6%.

Take `CC(C)Cc1cc(C(=O)Nc2c(F)cc(F)cc2Br)no1`: the inhibition is 22.3% (active) under setting [1] and 57.6% under setting [2].

For `Clc1ccc(OCCCCn2ccnc2)cc1Cl`, the inhibition under setting [1] was 100% (active) and the inhibition under setting [2] is 99.3%.

For the compound `CCOC(=O)N1CCN(C(=O)CSc2nnc(-c3cc(OC)cc(OC)c3)o2)CC1`, the inhibition is, setting by setting: under setting [1], 24.7% (inactive); under setting [2], 11.7%.

For `O=C(Nc1nnc(C2CCCCC2)s1)c1sc2ccccc2c1Cl`, the inhibition by setting is: under setting [1], 0.622% (inactive); under setting [2], -19.5%.

Regarding `Cc1ccc(-c2csc(Nc3ccc(C(=O)O)c(O)c3)n2)cc1`, the inhibition under setting [1] was 94.8% (active) and the inhibition under setting [2] worked out at 94.9%.

For `O=S(=O)(Nc1cc(Br)c(O)c2ccccc12)c1ccc(F)cc1`, the inhibition runs as follows: under setting [1], 3.24% (inactive); under setting [2], -11.2%.

With `O=C(Nc1ccc(Cl)cc1C(F)(F)F)c1ccc([N+](=O)[O-])o1`, the inhibition runs as follows: under setting [1], 60.7% (active); under setting [2], 58.1%.

On to `COCCCNC(=O)c1c(NC(=O)c2ccc(C(C)(C)C)cc2)sc2c1CCCC2`, for which the inhibition is 15.2% (inactive) under setting [1] and -1.37% under setting [2].

As for `c1ccc(CC2CCN(c3nc4ccccc4n4cnnc34)CC2)cc1`, the inhibition runs as follows: under setting [1], 57.6% (active); under setting [2], 39.3%.

Take `COC(=O)CN1C(c2cccc(Cl)c2)=Nc2ccc(Cl)cc2C1c1ccccc1` (configuration not stated): the inhibition reads like this: under setting [1], 10.1% (active); under setting [2], 40.7%.

As to `Cc1cccc(-n2c(N)cc(=O)nc2SCC(=O)Nc2nc(-c3ccccc3)cs2)c1`, the inhibition is, setting by setting: under setting [1], -2.92% (inactive); under setting [2], -16.5%.

`CCN(CC)c1ccc(NC(=O)c2ccc([N+](=O)[O-])o2)c(C)c1`: the inhibition is, setting by setting: under setting [1], 98.8% (active); under setting [2], 99.7%.

On to `CCOC(=O)c1c(-c2ccc(OC)c(OC)c2)csc1NC(=O)c1cccc(OC)c1OC`, for which the inhibition under setting [1] is 4.18% (inactive) and the inhibition under setting [2] is -8.63%.

For `O=C(Oc1ccccc1)c1cccc2cccnc12`, the inhibition by setting is: under setting [1], 99.7% (active); under setting [2], 101%.

Take `Cc1ccccc1C(=O)Nc1sc(Cc2ccccc2)c(C)c1C(N)=O`: the inhibition is, setting by setting: under setting [1], -2.04% (inactive); under setting [2], -9.31%.

Regarding `CC1=NN(C(=S)Cc2ccccc2)C(C)(O)C1` (configuration not stated), the inhibition is 5.87% (inactive) under setting [1] and 14.6% under setting [2].

As to `CC(Nc1nc(N2CCCCC2)nc2ccccc12)c1ccccc1` (configuration not stated), the inhibition under setting [1] is 98.6% (active) and the inhibition under setting [2] is 98.9%.

As to `CCOC(=O)COc1ccc2cc(-c3nc4ccccc4s3)c(=O)oc2c1`, the inhibition under setting [1] is 88.6% (active) and the inhibition under setting [2] is 86.2%.

For the compound `O=C1NN=C2C1=NC1(CCCCC1)Cc1ccccc12`, the inhibition reads like this: under setting [1], 99.4% (active); under setting [2], 99%.

With `Cc1cc(Nc2cccc(Cl)c2)nc(NCc2ccccc2)n1`, the inhibition is 96.8% (active) under setting [1] and 90.6% under setting [2].

With `CC(NC(=O)c1ccc([N+](=O)[O-])o1)C12CC3CC(CC(C3)C1)C2` (configuration not stated), the inhibition is 70% (active) under setting [1] and 75.5% under setting [2].

With `Cc1ccc(NC(=O)COc2ccc(-n3ccnc3)cc2)cc1Cl`, the inhibition reads like this: under setting [1], -9.16% (inactive); under setting [2], -12.4%.

Consider `CCOC(=O)c1cnc2ccc(OC)cc2c1Nc1ccc2c(c1)OCCO2`, for which the inhibition is, setting by setting: under setting [1], 36.6% (active); under setting [2], 24%.

As to `Cc1cc(OCCCCn2ccnc2)ccc1C(C)C`, the inhibition by setting is: under setting [1], 99.8% (active); under setting [2], 98.9%.

Regarding `Cc1ccc(C(=O)NCCSC(C)(C)C)cc1[N+](=O)[O-]`, the inhibition runs as follows: under setting [1], -1.92% (inactive); under setting [2], -26.5%.

Take `Clc1ccc(COc2ccc3ccccc3c2CNCc2cccnc2)c(Cl)c1`: the inhibition reads like this: under setting [1], 73.9% (active); under setting [2], 65.8%.

As to `CCCCOc1ccc(C(=O)Nc2nnc(-c3ccncc3)o2)cc1`, the inhibition is 18.1% (active) under setting [1] and 42.4% under setting [2].

Take `Cc1ccc(-c2nc3c(cnn3-c3ccccc3)c(=O)o2)cc1`: the inhibition was 4.19% (inactive) under setting [1] and -0.344% under setting [2].

With `COC(=O)CSc1ccnc2cc(Cl)ccc12`, the inhibition under setting [1] was 27% (active) and the inhibition under setting [2] was found to be 74.4%.

Take `CC12CC3CC(C)(C1)CC(C(=O)Nc1nc4ccccc4s1)(C3)C2`: the inhibition under setting [1] was 98.3% (active) and the inhibition under setting [2] is 97.6%.

As for `CC(C)(C)C(=O)NC(=S)NNC(=O)C(c1ccccc1)c1ccccc1`, the inhibition by setting is: under setting [1], 44.9% (active); under setting [2], 30.8%.

Turning to `CCOC(=O)C1=C(C)N(c2ccc(Br)cc2)C(=O)C1`, the inhibition reads like this: under setting [1], 6.73% (inactive); under setting [2], 8.65%.

Regarding `CCOc1ccc(NC(=O)c2c(NC(=O)CNCCN3CCOCC3)sc3c2CCC3)cc1`, the inhibition was 100% (active) under setting [1] and 101% under setting [2].

As to `N=c1sc(/C=C2\C=Nc3ccccc32)c(O)n1-c1nccs1`, the inhibition is, setting by setting: under setting [1], 97.2% (active); under setting [2], 94.9%.

`O=C(NCCSc1c(-c2ccccc2)[nH]c2ccccc12)c1cc2ccccc2oc1=O`: the inhibition by setting is: under setting [1], -6.27% (inactive); under setting [2], -5.81%.

With `CCc1cccc2sc(N(CCCn3ccnc3)C(=O)c3cccs3)nc12`, the inhibition is 88.1% (active) under setting [1] and 97.7% under setting [2].

For the compound `CCC(C(=O)Nc1ccc(CC(=O)OC)cc1)c1ccccc1` (configuration not stated), the inhibition runs as follows: under setting [1], 70.5% (active); under setting [2], 93.3%.

On to `CCOC(=O)c1c(NC(=O)c2cccc(OC)c2)sc(C)c1-c1ccccc1`, for which the inhibition under setting [1] is 0.932% (inactive) and the inhibition under setting [2] came to -15.9%.

Take `O=C(Nc1ccn(Cc2ccc(Cl)cc2)n1)c1ccc2c(c1)OCO2`: the inhibition runs as follows: under setting [1], 100% (active); under setting [2], 99.3%.

Consider `Cc1ccc2c(c1)c1ncnc(N3CCc4ccccc4C3)c1n2C`, for which the inhibition reads like this: under setting [1], 99.1% (active); under setting [2], 100%.

Regarding `COc1ccccc1C(=O)Nc1sc2c(c1C(=O)NCc1ccco1)CCC2`, the inhibition by setting is: under setting [1], 3.89% (inactive); under setting [2], -6.54%.

In the case of `COc1ccc(C(=O)N2N=C(c3ccccc3)CC2(O)C(F)(F)F)cc1` (configuration not stated), the inhibition was 1.52% (inactive) under setting [1] and -2.76% under setting [2].

As to `Cc1ccc(-n2cc(-c3ccccc3)c3c(NCc4cccnc4)ncnc32)cc1`, the inhibition was 19.7% (inactive) under setting [1] and -7.61% under setting [2].

As for `CSCCC(NC(=O)c1cc([N+](=O)[O-])cc([N+](=O)[O-])c1)c1nc2ccccc2[nH]1` (configuration not stated), the inhibition reads like this: under setting [1], 51.9% (active); under setting [2], 71.3%.

With `O=C(Nc1ccccc1-c1ccccc1)C(Cl)(Cl)Cl`, the inhibition is, setting by setting: under setting [1], 100% (active); under setting [2], 99.6%.

`CCOC(=O)COc1c(Cl)cc(C=C(C#N)c2nc3ccc(OC)cc3[nH]2)cc1Cl`: the inhibition is, setting by setting: under setting [1], 45.4% (active); under setting [2], 50.3%.

Turning to `COC(=O)CSc1ncnc2c1sc1nc3c(cc12)COC(C)(C)C3`, the inhibition reads like this: under setting [1], 48.1% (active); under setting [2], -1.03%.

Take `O=C(Nc1nnc(-c2ccc3c(c2)CCCC3)o1)c1ccc([N+](=O)[O-])s1`: the inhibition was 79% (active) under setting [1] and 93.9% under setting [2].

Turning to `CC(C)(C)c1ccc(C(=O)Nc2ccc(S(=O)(=O)Nc3nccs3)cc2)cc1Br`, the inhibition under setting [1] is 1.5% (inactive) and the inhibition under setting [2] is -12.7%.

As to `CCOc1cccc(C(=O)Nc2sc3c(c2C(N)=O)CCC3)c1`, the inhibition runs as follows: under setting [1], -0.558% (inactive); under setting [2], -34.5%.

In the case of `CCOc1ccc(Nc2nc(NCc3ccco3)c3ccccc3n2)cc1`, the inhibition is 65.7% (active) under setting [1] and 78.4% under setting [2].

In the case of `CCOc1ccc(NC(=O)CSc2nnc(Cc3ccc(OC)cc3)o2)cc1`, the inhibition is, setting by setting: under setting [1], 3.01% (inactive); under setting [2], 2.07%.

For the compound `CC(C)(C)c1cnc(NC(=O)c2ccccc2O)s1`, the inhibition is 71.4% (active) under setting [1] and 28.1% under setting [2].

In the case of `Cc1ccc(NC(=O)c2cc3cc(Cl)cc(Cl)c3oc2=O)c(C)c1`, the inhibition under setting [1] was 9.67% (active) and the inhibition under setting [2] is 43.2%.

For `CC(C)(C)c1ccc(C(=O)Nc2cccc(NC(=O)c3cccs3)c2)cc1`, the inhibition reads like this: under setting [1], 0.571% (inactive); under setting [2], 22.7%.

The inhibition is the change of the read-out against control, counted positive when it falls.
